Measured values published in PubChem BioAssay AID1159580 (chemical genetic matrix, 2015).
About 2,000 (36%) of roughly 5,500 compounds were called active. Roughly 18% stayed inconclusive and do not appear here. Rule as the data show it: active = normalized growth mostly below about 0.91 (no sharp cut-off); inconclusive = no clear call, values can overlap the other calls; inactive = mostly above about 0.92. The list shows a part of the results.

Assay: chemical genetic growth profiling, strain panel (AID 1159580);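 also: tested at 20 µM; growth read once vehicle control cultures reached saturation at 30 °C; 1 = growth at the plate median or of vehicle wells; lower values mean less growth of the strain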
Conditions: S. cerevisiae deletion strains, growth OD

Measured: normalized growth

O=c1cc(CSc2ccc(Cl)cc2)c2ccc(O)cc2o1
inactive: locus YAR019C, strain CDC15, hits give low values 0.937 | locus YBL105C, strain PKC1, hits give low values 0.963 | locus YBR135W, strain CKS1, hits give low values 0.944 | locus YBR136W, strain MEC1, hits give low values 0.949 | locus YBR160W, strain CDC28, hits give low values 0.96 | locus YDL017W, strain CDC7, hits give low values 0.964 | locus YDL028C, strain MPS1, hits give low values 0.956 | locus YDL101C, strain DUN1, hits give low values 0.974 | locus YDL108W, strain KIN28, hits give low values 0.955 | locus YDL132W, strain cdc53, hits give low values 0.944 | locus YDL214C, strain PRR2, hits give low values 0.738 | locus YDR052C, strain DBF4, hits give low values 0.962 | locus YDR054C, strain cdc34, hits give low values 0.937 | locus YDR226W, strain ADK1, hits give low values 0.959 | locus YFL009W, strain cdc4, hits give low values 0.935 | locus YFL029C, strain CAK1, hits give low values 0.943 | locus YFR003C, strain YPI1, hits give low values 0.959 | locus YFR019W, strain FAB1, hits give low values 0.826 | locus YFR028C, strain CDC14, hits give low values 0.954 | locus YGR092W, strain DBF2, hits give low values 0.63 | locus YHR205W, strain SCH9, hits give low values 0.759 | locus YIL147C, strain SLN1, hits give low values 0.95 | locus YJL128C, strain PBS2, hits give low values 0.92 | locus YJL157C, strain FAR1, hits give low values 0.737 | locus YJR016C, strain ILV3, hits give low values 0.945 | locus YJR066W, strain TOR1 (second series), hits give low values 0.738 | locus YJR066W, strain TOR1, hits give low values 0.534 | locus YKL193C, strain SDS22, hits give low values 0.947 | locus YLR133W, strain CKI1, hits give low values 0.747 | locus YMR001C, strain CDC5, hits give low values 0.944 | locus YMR205C, strain PFK2 (second series), hits give low values 0.748 | locus YMR277W, strain FCP1, hits give low values 0.928 | locus YNL006W, strain LST8, hits give low values 0.958 | locus YNL020C, strain ARK1, hits give low values 0.719 | locus YNL161W, strain CBK1, hits give low values 0.947 | locus YNL207W, strain RIO2, hits give low values 0.946 | locus YNL222W, strain SSU72, hits give low values 0.944 | locus YNL307C, strain MCK1 (second series), hits give low values 0.686 | locus YOL078W, strain AVO1, hits give low values 0.939 | locus YOL136C, strain PFK27, hits give low values 0.748 | locus YOR061W, strain CKA2, hits give low values 0.712 | locus YOR329C, strain SCD5, hits give low values 0.955 | locus YPL209C, strain IPL1, hits give low values 0.955 | locus YPR025C, strain CCL1, hits give low values 0.952 | locus YPR106W, strain ISR1, hits give low values 0.952 | locus YPR111W, strain DBF20, hits give low values 0.951 | strain NNK1, hits give low values 0.948 | strain TSCII, hits give low values 0.934
active: locus YDR477W, strain SNF1, hits give low values 0.674 | locus YER123W, strain YCK3, hits give low values 0.565 | locus YER133W, strain GLC7, hits give low values 0.572 | locus YGR040W, strain KSS1, hits give low values 0.631 | locus YGR052W, strain FMP48, hits give low values 0.436 | locus YHR030C, strain SLT2, hits give low values 0.452 | locus YHR079C, strain IRE1, hits give low values 0.405 | locus YHR082C, strain KSP1, hits give low values 0.472 | locus YJL095W, strain BCK1, hits give low values 0.432 | locus YKL048C, strain ELM1, hits give low values 0.656 | locus YKL067W, strain YNK1, hits give low values 0.732 | locus YKL101W, strain HSL1, hits give low values 0.682 | locus YKL203C, strain TOR2, hits give low values 0.66 | locus YLR113W, strain HOG1, hits give low values 0.265 | locus YLR403W, strain SFP1, hits give low values 0.639 | locus YML070W, strain DAK1, hits give low values 0.666 | locus YNL183C, strain NPR1, hits give low values 0.434 | locus YOR119C, strain RIO1, hits give low values 0.654 | locus YOR231W, strain MKK1, hits give low values 0.444 | locus YPL031C, strain PHO85, hits give low values 0.497 | locus YPL153C, strain RAD53, hits give low values 0.442 | locus YPL204W, strain HRR25, hits give low values 0.574 | locus YPL256C, strain CLN2, hits give low values 0.41

COC1CC(OC2CCC3(C)C(CCC4C3CCC3(C)C(C5=CC(=O)OC5)C(OC(C)=O)CC43O)C2)OC(C)C1O (stereo not drawn)
inactive: locus YAL021C, strain ccr4, hits give low values 0.998 | locus YAL026C, strain drs2, hits give low values 1.02 | locus YAL030W, strain snc1, hits give low values 1.01 | locus YBL061C, strain skt5, hits give low values 1.02 | locus YBR009C, strain hhf1, hits give low values 1.02 | locus YBR023C, strain chs3, hits give low values 1.02 | locus YBR171W, strain sec66, hits give low values 1.03 | locus YBR231C, strain swc5, hits give low values 1.02 | locus YBR279W, strain paf1, hits give low values 1.01 | locus YCL011C, strain gbp2, hits give low values 1.02 | locus YCL016C, strain dcc1, hits give low values 1.01 | locus YCL061C, strain MRC1, hits give low values 1.02 | locus YCL069W, strain vba3, hits give low values 1.02 | locus YCR088W, strain abp1, hits give low values 1.02 | locus YDL005C, strain med2, hits give low values 1.03 | locus YDL040C, strain nat1, hits give low values 1.01 | locus YDR001C, strain nth1, hits give low values 1.02 | locus YDR069C, strain doa4, hits give low values 1.01 | locus YDR137W, strain rgp1, hits give low values 1 | locus YDR159W, strain sac3, hits give low values 1.04 | locus YDR195W, strain ref2 1.03 | locus YDR297W, strain sur2, hits give low values 1.03 | locus YDR334W, strain swr1, hits give low values 1.03 | locus YDR335W, strain msn5, hits give low values 1.03 | locus YDR392W, strain spt3, hits give low values 0.984 | locus YEL003W, strain gim4, hits give low values 1.02 | locus YEL037C, strain rad23, hits give low values 1.02 | locus YEL061C, strain CIN8 (second series), hits give low values 1.02 | locus YER015W, strain faa2, hits give low values 1.02 | locus YER016W, strain bim1, hits give low values 1.02 | locus YER111C, strain swi4, hits give low values 1.03 | locus YER155C, strain BEM2 (second series), hits give low values 1.03 | locus YFR010W, strain ubp6, hits give low values 1.03 | locus YGL167C, strain pmr1, hits give low values 1.02 | locus YGL173C, strain kem1, hits give low values 1.03 | locus YGL227W, strain vid30, hits give low values 1.02 | locus YGL240W, strain doc1, hits give low values 1.01 | locus YGL253W, strain hxk2, hits give low values 1.03 | locus YHR013C, strain ard1, hits give low values 1.03 | locus YHR027C, strain rpn1, hits give low values 1.03 | locus YHR142W, strain chs7, hits give low values 1.02 | locus YJL092W, strain hpr5, hits give low values 1.03 | locus YJL095W, strain BCK1 (second series), hits give low values 1.01 | locus YJL115W, strain asf1, hits give low values 1.03 | locus YJL129C, strain trk1, hits give low values 1.02 | locus YJL154C, strain vps35, hits give low values 1.02 | locus YJL164C, strain tpk1, hits give low values 1 | locus YJL166W, strain qcr8, hits give low values 1.03 | locus YJL187C, strain SWE1, hits give low values 1.01 | locus YKL160W, strain elf1, hits give low values 1.01 | locus YKR026C, strain gcn3, hits give low values 1.02 | locus YKR091W, strain srl3, hits give low values 1.01 | locus YLL001W, strain dnm1, hits give low values 1.02 | locus YLL026W, hits give low values 1.02 | locus YLL041C, strain sdh2, hits give low values 1.02 | locus YLR027C, strain aat2, hits give low values 1.01 | locus YLR221C, strain rsa3, hits give low values 1.03 | locus YLR258W, strain gsy2, hits give low values 1.01 | locus YLR262C, strain YPT6 (second series), hits give low values 1.04 | locus YLR320W, strain mms22, hits give low values 1.01 | locus YLR342W, strain FKS1, hits give low values 1.02 | locus YLR357W, strain rsc2, hits give low values 1.06 | locus YLR370C, strain arc18, hits give low values 1.02 | locus YLR384C, strain iki3, hits give low values 1.02 | locus YML120C, strain ndi1, hits give low values 1.01 | locus YMR058W, strain fet3, hits give low values 1.04 | locus YMR125W, strain sto1, hits give low values 1.02 | locus YMR129W, hits give low values 1.01 | locus YMR205C, strain PFK2, hits give low values 1.01 | locus YMR231W, strain pep5, hits give low values 1.02 | locus YNL071W, strain lat1, hits give low values 1.02 | locus YNL209W, strain ssb2, hits give low values 1.01 | locus YNL248C, strain rpa49, hits give low values 0.939 | locus YNL322C, strain KRE1 (second series), hits give low values 1.03 | locus YNR049C, strain mso1, hits give low values 1.01 | locus YOR001W, strain rrp6, hits give low values 1.02 | locus YOR070C, strain gyp1, hits give low values 1.03 | locus YOR080W, strain dia2, hits give low values 1.02 | locus YOR083W, strain WHI5, hits give low values 1 | locus YOR106W, strain vam3, hits give low values 1.01 | locus YOR265W, strain rbl2, hits give low values 1.01 | locus YOR270C, strain vph1, hits give low values 1.02 | locus YOR290C, strain snf2, hits give low values 0.986 | locus YPL051W, strain arl3, hits give low values 1.01 | locus YPL078C, strain atp4, hits give low values 1.01 | locus YPL106C, strain sse1, hits give low values 1.01 | locus YPL240C, strain hsp82, hits give low values 1.02
